Results published in ChEMBL document CHEMBL2218924, “A broad activity screen in support of a chemogenomic map for kinase signalling research and drug discovery” (Biochem J, 2013).

Legend:
[1] = target: Ephrin type-A receptor 4 (Homo sapiens) (UniProt P54764); conditions: at 1 µM
[2] = target: Ephrin type-A receptor 4 (Homo sapiens) (UniProt P54764); conditions: at 10 µM
[3] = target: T1, Ephrin type-B receptor 1 (Homo sapiens) (UniProt P54762); conditions: at 10 µM
T1 sequence (whole entry): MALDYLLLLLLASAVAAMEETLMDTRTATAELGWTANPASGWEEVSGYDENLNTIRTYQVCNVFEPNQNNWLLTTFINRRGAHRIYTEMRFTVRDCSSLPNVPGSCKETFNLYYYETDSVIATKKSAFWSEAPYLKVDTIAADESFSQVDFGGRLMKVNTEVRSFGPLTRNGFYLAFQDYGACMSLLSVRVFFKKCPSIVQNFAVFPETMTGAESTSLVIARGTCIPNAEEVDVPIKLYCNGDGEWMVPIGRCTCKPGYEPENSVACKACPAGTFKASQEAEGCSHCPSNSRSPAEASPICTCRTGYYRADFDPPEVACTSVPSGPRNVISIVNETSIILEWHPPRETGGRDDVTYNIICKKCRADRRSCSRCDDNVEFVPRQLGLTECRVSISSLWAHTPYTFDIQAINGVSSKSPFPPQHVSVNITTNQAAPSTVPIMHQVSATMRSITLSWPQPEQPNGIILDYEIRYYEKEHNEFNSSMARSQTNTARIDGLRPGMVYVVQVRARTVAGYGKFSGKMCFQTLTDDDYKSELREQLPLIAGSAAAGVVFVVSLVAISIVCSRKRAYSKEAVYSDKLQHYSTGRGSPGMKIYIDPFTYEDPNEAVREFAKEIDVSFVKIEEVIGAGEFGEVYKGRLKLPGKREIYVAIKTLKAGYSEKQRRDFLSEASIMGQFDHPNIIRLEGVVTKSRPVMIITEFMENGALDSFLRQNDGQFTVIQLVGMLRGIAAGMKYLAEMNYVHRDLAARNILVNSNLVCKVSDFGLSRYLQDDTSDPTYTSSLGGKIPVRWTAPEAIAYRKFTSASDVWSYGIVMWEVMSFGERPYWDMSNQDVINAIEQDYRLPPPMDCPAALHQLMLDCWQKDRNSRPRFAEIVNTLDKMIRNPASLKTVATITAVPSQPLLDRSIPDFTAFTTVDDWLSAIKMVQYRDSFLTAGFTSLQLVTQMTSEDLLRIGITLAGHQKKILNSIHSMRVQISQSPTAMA

[4] = target: T2, Ephrin type-B receptor 2 (Homo sapiens) (UniProt P29323); conditions: at 1 µM
T2 sequence (whole entry): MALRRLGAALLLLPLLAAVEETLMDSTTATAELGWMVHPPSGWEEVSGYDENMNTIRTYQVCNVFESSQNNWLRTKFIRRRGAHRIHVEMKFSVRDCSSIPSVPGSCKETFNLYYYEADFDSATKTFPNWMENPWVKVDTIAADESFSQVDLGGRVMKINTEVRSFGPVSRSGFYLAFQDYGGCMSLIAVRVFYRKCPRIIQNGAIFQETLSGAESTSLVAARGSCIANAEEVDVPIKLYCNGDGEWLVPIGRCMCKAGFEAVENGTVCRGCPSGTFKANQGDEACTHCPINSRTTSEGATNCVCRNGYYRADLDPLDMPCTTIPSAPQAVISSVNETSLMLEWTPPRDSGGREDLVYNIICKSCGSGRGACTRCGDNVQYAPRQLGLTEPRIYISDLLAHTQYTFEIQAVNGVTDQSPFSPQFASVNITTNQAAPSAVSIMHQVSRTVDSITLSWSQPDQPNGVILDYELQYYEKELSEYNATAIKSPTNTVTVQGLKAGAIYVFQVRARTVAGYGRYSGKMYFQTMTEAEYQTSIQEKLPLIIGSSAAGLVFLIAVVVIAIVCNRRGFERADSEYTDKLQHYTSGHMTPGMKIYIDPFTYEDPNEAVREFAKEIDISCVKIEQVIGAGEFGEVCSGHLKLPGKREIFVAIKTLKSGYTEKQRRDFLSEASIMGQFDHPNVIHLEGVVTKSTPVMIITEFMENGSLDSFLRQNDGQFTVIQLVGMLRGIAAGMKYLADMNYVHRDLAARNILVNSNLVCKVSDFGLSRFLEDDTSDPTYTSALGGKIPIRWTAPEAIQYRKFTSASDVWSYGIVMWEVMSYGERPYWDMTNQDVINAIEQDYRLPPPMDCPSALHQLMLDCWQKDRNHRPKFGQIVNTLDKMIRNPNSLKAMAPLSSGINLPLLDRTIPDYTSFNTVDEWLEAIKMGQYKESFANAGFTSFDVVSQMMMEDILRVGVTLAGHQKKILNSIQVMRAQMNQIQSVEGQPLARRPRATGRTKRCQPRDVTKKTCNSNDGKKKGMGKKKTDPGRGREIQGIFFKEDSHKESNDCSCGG

[5] = target: T2, Ephrin type-B receptor 2 (Homo sapiens); conditions: at 10 µM
[6] = target: T3, Ephrin type-B receptor 3 (Homo sapiens) (UniProt P54753); conditions: at 1 µM
T3 sequence (whole entry): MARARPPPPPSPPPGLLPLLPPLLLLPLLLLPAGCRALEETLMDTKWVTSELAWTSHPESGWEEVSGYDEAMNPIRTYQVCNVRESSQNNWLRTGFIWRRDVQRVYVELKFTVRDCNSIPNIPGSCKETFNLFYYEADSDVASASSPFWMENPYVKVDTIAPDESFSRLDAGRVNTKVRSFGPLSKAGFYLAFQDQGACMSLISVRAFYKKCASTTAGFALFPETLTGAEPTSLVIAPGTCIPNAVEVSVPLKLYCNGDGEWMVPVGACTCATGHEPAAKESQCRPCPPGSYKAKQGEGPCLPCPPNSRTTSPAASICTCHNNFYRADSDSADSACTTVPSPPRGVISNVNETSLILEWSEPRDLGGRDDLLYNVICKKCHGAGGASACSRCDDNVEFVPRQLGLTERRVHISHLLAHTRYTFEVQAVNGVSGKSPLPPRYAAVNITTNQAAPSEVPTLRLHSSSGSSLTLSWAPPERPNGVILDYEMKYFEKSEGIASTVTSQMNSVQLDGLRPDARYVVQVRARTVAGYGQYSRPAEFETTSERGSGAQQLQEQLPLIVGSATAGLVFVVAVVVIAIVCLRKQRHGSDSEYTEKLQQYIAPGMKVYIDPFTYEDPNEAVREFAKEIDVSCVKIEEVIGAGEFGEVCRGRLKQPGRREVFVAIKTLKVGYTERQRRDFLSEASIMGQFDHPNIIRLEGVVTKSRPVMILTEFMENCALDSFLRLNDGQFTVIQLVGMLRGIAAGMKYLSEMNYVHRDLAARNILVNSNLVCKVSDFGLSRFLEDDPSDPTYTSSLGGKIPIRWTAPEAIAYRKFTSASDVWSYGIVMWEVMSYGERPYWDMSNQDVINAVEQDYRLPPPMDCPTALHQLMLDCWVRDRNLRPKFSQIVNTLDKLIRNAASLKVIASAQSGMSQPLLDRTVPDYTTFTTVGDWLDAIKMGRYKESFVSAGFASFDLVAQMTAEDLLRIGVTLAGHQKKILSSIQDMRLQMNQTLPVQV

[7] = target: T3, Ephrin type-B receptor 3 (Homo sapiens); conditions: at 10 µM
[8] = target: Ephrin type-A receptor 5 (Homo sapiens) (UniProt P54756); conditions: at 1 µM
[9] = target: Ephrin type-A receptor 5 (Homo sapiens) (UniProt P54756); conditions: at 10 µM
[10] = target: Ephrin type-A receptor 7 (Homo sapiens) (UniProt Q15375); conditions: at 1 µM
[11] = target: Ephrin type-A receptor 7 (Homo sapiens) (UniProt Q15375); conditions: at 10 µM
[12] = target: T4, Ephrin type-A receptor 8 (Homo sapiens) (UniProt P29322); conditions: at 1 µM
T4 sequence (whole entry): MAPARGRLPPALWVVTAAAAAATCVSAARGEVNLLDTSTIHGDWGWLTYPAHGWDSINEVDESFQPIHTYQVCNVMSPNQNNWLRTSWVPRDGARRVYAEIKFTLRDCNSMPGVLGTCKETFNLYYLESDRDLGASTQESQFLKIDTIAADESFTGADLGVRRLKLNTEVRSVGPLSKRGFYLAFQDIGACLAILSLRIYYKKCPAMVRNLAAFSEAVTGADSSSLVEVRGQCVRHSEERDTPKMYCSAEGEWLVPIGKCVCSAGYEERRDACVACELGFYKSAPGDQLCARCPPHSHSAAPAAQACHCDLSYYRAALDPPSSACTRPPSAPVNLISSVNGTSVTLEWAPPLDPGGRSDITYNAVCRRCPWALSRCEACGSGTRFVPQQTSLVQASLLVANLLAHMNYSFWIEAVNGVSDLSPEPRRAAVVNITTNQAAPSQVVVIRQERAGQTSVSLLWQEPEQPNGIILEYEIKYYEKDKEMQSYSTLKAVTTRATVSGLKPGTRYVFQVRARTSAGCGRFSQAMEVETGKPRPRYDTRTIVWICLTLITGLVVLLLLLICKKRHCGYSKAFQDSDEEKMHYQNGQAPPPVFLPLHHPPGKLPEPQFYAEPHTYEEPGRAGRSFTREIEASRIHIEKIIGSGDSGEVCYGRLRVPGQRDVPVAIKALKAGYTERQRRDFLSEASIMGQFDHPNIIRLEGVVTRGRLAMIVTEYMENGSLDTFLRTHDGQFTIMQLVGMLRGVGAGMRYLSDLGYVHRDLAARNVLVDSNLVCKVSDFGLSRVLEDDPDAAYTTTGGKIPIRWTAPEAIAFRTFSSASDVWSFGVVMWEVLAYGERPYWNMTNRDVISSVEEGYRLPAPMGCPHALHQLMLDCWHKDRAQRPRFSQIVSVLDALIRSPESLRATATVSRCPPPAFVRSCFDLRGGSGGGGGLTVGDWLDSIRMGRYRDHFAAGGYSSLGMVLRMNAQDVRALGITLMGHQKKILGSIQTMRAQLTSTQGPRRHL

[13] = target: T1, Ephrin type-B receptor 1 (Homo sapiens); conditions: at 1 µM

Chain of Ephrin type-A receptor 4 (Homo sapiens) (P54764 whole entry): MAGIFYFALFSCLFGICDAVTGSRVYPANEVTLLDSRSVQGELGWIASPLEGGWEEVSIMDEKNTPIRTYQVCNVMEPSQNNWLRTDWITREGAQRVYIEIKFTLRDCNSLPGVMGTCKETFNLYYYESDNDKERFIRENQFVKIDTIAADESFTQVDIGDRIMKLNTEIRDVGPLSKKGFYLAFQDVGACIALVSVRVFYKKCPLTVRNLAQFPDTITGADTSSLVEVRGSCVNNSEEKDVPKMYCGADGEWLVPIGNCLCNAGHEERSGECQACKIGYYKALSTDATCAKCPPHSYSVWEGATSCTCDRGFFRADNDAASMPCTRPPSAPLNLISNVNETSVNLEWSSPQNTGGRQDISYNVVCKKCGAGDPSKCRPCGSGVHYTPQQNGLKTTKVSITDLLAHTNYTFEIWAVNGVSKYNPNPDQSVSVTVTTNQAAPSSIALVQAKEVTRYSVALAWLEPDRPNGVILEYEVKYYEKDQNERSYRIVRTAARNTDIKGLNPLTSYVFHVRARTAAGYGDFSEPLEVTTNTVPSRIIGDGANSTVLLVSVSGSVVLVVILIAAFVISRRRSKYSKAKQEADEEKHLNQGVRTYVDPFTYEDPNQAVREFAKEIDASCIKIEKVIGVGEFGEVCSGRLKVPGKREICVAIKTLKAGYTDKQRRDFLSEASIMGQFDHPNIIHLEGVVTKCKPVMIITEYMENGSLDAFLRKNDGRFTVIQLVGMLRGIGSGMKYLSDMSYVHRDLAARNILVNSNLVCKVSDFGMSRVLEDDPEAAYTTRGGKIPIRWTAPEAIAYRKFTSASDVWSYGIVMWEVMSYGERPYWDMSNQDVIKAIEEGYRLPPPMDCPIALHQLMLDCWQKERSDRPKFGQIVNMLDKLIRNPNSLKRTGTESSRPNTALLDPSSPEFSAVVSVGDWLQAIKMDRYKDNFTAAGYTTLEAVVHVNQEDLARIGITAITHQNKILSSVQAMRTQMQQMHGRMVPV
Chain of Ephrin type-A receptor 7 (Homo sapiens) (Q15375 28-998 limits assumed): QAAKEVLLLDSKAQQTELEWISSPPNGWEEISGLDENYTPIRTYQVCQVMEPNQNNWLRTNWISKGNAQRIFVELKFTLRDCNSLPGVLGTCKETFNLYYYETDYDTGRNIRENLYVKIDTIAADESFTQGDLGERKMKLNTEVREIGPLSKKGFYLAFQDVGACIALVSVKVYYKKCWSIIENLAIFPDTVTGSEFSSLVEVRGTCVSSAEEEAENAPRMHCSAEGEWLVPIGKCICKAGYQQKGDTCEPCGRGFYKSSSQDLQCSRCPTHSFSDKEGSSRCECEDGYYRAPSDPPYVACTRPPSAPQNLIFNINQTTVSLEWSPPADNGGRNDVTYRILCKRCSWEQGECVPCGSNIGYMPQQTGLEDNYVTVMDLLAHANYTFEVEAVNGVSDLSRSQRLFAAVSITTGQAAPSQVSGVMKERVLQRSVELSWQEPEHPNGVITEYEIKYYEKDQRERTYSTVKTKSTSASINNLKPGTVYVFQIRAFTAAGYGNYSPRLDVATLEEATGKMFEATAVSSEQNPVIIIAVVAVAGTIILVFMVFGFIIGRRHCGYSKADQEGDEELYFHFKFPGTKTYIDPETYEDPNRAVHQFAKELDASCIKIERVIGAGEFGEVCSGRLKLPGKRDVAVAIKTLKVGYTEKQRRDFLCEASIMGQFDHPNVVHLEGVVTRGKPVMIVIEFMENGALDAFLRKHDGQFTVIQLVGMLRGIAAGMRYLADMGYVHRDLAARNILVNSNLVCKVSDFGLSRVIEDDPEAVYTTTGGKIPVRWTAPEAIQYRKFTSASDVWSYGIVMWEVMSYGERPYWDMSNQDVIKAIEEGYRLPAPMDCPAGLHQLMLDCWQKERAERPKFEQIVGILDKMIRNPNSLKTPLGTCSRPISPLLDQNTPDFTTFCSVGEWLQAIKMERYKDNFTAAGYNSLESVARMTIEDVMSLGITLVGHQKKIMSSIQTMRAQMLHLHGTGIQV
Chain of Ephrin type-A receptor 5 (Homo sapiens) (P54756 whole entry): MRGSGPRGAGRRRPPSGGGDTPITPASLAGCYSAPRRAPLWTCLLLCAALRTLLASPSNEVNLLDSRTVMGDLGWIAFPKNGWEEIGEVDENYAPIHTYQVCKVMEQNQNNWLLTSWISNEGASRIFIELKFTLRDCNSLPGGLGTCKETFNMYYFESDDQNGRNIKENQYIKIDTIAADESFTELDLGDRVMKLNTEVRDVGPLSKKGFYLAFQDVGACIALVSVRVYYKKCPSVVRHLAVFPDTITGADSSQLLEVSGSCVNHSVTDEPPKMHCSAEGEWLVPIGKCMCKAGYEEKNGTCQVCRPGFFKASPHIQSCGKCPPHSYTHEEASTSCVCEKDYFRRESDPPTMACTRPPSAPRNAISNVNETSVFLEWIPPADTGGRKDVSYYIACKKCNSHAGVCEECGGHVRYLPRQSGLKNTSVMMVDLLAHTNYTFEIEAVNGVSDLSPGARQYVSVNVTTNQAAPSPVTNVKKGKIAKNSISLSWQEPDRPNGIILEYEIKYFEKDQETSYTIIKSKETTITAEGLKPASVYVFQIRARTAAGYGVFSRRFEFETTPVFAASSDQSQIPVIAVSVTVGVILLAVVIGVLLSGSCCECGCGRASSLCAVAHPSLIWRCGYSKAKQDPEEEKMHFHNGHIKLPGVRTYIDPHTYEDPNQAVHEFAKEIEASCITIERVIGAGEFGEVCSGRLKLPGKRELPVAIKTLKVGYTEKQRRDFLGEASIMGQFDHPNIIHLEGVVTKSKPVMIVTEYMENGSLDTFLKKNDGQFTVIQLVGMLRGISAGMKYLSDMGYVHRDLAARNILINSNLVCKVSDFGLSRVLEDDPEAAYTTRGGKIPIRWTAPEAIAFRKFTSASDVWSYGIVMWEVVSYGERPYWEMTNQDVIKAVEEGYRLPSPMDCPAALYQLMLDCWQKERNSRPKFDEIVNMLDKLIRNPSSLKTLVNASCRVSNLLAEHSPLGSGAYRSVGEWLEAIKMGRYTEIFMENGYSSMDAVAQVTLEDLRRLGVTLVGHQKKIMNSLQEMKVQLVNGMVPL

Structure (SMILES)	residual activity [1] [%]	residual activity [2] [%]	residual activity [3] [%]	residual activity [4] [%]	residual activity [5] [%]	residual activity [6]	residual activity [7] [%]	residual activity [8] [%]	residual activity [9] [%]	residual activity [10] [%]	residual activity [11] [%]	residual activity [12] [%]	residual activity [13] [%]
O=C1Cc2c([nH]c3ccc([N+](=O)[O-])cc23)-c2ccccc2N1	105	105	81	106	107	124% (inactive)	113	–	–	–	–	–	–
O=C(NC(NC(=S)Nc1ccc(F)c([N+](=O)[O-])c1)C(Cl)(Cl)Cl)C(c1ccccc1)c1ccccc1 (configuration not stated)	96	–	84	–	–	104% (inactive)	84	104	91	102	99	103	97
